Experimental data published in the supplement of paper PMC10849652.
About 7,900 targets were measured; listed, in parts, are those with a hit and a random draw of the rest. About 0.6% of all pairs of compound and target were hits.

Legend:
Test in all cases: log2 fold change, soluble protein after heating vs DMSO (PISA); higher = thermal stabilisation; K562 cells, 10 uM, 30 min; active = over 0.2 and 3.5 SD of the protein, either way, in both replicates (recomputed)
[1] = compound: C1=CC=C(C=C1)[C@H](COC2=CC3=C(C=C2)NC(=O)N3)NC(=O)C4=CC=CN(C4=O)CC5=CC(=C(C=C5)F)F
Procedure, shortened: (§1)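 K562 cells at 2×10^6 cells/mL were treated with 10 μM compound for 30 min. Aliquots were heated for 3 min across 48°C-58°C, pooled, and extracted in PBS with 0.5% NP-40 at 4°C; soluble protein was the supernatant after 21,000xg for 90 min. Soluble protein was quantified by TMTpro 16plex LC-MS/MS with channel sums equalised, and reported as log2 fold change in thermal stability against DMSO controls, with values from duplicates.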

[2] = compound: CC1=C(SC2=C1C(=N[C@H](C3=NN=C(N32)C)CC(=O)N)C4=CC=C(C=C4)Cl)C
Procedure, shortened: as §1

[3] = compound: CC1=C2C(=CC=C1)N=C(N(C2=O)C3=CC=CC=C3C)CN4C=NC5=C(N=CN=C54)N
Procedure, shortened: as §1

[4] = compound: Cc1sc2c(c1C)C(c1ccc(Cl)cc1)=N[C@@H](CC(=O)OC(C)(C)C)c1nnc(C)n1-2
Procedure, shortened: as §1

[5] = compound: c1ccc([C@@H]2C[C@H]2NC2CCNCC2)cc1
Procedure, shortened: as §1

Measured: log2 fold change

KDM3B (UniProt Q7LBC6)
UniProt Q7LBC6, sequence (Q7LBC6 whole entry, looked up): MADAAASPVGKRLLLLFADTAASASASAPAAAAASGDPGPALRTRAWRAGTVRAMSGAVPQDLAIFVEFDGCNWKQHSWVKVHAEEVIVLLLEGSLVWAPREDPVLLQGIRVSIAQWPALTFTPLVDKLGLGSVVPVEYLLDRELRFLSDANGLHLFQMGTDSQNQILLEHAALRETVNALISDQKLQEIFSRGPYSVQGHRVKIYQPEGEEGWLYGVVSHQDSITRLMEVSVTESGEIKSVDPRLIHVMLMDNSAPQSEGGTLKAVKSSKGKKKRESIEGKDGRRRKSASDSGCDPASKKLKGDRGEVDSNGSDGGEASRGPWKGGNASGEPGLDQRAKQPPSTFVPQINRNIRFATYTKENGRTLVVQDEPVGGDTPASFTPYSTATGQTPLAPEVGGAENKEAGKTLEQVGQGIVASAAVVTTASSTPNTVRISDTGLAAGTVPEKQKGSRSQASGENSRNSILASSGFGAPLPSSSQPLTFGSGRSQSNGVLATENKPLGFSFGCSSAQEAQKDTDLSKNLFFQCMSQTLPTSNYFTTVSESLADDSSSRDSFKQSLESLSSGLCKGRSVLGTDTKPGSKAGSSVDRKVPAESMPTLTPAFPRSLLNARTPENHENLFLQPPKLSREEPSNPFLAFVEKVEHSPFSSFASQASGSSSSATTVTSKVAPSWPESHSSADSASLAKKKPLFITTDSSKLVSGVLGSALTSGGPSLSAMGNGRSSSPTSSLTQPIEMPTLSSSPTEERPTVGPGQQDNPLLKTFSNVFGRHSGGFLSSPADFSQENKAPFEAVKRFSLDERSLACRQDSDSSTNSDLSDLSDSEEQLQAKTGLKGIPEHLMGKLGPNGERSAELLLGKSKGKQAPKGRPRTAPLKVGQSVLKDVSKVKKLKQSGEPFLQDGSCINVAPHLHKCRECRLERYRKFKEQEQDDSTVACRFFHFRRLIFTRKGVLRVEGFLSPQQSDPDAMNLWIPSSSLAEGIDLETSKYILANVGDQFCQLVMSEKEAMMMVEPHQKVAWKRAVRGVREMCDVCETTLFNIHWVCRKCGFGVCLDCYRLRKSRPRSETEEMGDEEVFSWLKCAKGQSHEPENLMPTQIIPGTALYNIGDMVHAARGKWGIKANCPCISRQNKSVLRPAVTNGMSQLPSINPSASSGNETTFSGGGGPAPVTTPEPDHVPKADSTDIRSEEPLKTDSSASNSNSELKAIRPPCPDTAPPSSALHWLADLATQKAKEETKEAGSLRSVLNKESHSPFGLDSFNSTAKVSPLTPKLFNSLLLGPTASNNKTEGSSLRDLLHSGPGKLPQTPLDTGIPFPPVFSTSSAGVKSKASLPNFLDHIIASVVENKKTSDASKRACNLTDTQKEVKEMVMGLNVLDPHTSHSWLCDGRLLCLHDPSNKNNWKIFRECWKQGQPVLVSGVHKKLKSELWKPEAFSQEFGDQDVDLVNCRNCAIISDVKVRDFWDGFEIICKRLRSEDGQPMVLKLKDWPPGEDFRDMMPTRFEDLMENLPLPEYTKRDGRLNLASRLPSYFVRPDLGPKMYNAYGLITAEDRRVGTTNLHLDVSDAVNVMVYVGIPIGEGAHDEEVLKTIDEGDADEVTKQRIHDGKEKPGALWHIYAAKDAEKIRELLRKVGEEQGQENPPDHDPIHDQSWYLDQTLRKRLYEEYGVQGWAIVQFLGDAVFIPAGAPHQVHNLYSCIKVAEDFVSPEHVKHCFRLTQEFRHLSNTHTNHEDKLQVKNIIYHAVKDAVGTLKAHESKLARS
inactive: [1] -0.013 | [2] 0.026 | [3] 0.08 | [4] 0.038 | [5] 0.071

IWS1 (UniProt Q96ST2)
inactive: [1] -0.01 | [2] 0.08 | [3] 0.037 | [4] 0.045 | [5] -0.035

KPNA1 (UniProt P52294)
UniProt P52294, sequence (P52294 whole entry, looked up): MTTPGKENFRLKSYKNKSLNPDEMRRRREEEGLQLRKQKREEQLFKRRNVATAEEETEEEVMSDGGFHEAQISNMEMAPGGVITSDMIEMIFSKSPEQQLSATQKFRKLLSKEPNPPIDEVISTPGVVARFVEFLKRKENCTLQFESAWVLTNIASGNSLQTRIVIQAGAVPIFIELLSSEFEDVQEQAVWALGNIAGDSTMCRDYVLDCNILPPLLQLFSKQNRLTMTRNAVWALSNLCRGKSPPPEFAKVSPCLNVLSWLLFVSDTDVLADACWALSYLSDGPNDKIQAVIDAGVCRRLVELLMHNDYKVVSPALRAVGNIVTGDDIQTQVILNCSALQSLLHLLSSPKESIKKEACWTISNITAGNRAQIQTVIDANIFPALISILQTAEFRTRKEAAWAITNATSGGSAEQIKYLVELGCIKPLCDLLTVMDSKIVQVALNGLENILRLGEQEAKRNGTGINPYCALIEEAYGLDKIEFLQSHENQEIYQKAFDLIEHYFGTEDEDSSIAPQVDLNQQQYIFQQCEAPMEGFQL
inactive: [1] -0.03 | [2] -0.049 | [3] 0.079 | [4] -0.003 | [5] -0.001

LMNB1 (UniProt P20700)
UniProt P20700, sequence (P20700 whole entry, looked up): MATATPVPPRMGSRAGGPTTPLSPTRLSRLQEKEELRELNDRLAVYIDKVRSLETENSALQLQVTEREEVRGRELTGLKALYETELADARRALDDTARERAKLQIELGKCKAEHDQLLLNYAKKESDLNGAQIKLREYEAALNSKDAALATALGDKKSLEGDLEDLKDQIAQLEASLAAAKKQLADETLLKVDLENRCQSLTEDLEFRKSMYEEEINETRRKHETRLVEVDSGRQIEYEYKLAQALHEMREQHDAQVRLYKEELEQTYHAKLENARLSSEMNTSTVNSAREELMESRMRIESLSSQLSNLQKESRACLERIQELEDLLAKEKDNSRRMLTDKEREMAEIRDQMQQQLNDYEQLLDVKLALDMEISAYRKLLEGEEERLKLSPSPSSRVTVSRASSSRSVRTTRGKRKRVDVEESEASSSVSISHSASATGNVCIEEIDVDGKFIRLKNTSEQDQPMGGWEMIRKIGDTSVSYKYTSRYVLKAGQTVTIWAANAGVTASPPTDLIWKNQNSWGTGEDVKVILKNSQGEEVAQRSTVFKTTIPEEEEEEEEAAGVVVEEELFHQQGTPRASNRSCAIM
inactive: [1] 0.08 | [2] -0.005 | [3] -0.009 | [4] -0.018 | [5] 0.042

MAP2K3 isoform 3 (UniProt P46734)
UniProt P46734, sequence (P46734 whole entry, looked up): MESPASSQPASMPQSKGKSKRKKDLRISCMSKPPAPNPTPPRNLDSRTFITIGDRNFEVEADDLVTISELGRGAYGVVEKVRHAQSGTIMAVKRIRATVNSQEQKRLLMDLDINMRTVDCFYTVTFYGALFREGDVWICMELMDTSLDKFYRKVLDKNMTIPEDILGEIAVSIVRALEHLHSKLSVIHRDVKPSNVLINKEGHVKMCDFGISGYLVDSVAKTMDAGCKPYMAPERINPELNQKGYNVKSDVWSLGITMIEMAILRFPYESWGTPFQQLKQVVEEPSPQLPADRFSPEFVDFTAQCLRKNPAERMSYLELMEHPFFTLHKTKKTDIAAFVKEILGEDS
inactive: [1] -0.091 | [2] -0.051 | [3] 0.05 | [4] 0.026 | [5] 0.016

MGST1 (UniProt P10620)
UniProt P10620, sequence (P10620 whole entry, looked up): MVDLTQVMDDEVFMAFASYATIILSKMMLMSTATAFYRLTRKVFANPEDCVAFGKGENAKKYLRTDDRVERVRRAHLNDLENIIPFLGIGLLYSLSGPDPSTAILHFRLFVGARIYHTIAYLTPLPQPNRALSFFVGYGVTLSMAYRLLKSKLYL
inactive: [1] -0.061 | [2] 0.032 | [3] -0.11 | [4] 0.05 | [5] 0.008
